Hit rate of the full screen: of about 1,200 compounds, about 210 (18%) were called active. Rule as the data show it: active = inhibition above about 30%; inactive = the rest. These entries were drawn from the full list.
Test: HTRF signal interference by compounds, confirmation, artefact control for SUMOylation inhibitor project, biochemical, uHTS (AID 2069)
Settings: HTRF interference counterscreen, fluorescence, at 35 µM, active compounds read high

SMILES | inhibition
Cc1oc2c(c(C)cc3oc(=O)c(CC(=O)N[C@@H](C)C(=O)O)c(C)c32)c1C | 53.8% (active)
O=C(COc1ccc2oc(-c3ccco3)cc(=O)c2c1)N1CCCCC1 | 39.8% (active)
O=C(Nc1ccc(Br)cc1)c1ccc(N2C(=O)C3CC=C(Cl)CC3C2=O)cc1 (configuration not stated) | -0.95% (inactive)
CCOc1ccc(/C=C2/SC(=S)N(CCC(=O)Nc3ccc(C(=O)O)cc3)C2=O)cc1 | 4.55% (inactive)
COc1ccc2c(c1)Cc1sc(NC(=O)c3ccccc3)nc1-2 | 13.9% (inactive)
Oc1ccc(N=Cc2ccc(OCc3ccccc3)cc2)cc1 | -5.35% (inactive)
O=c1c2ccccc2oc2cc(NCCCN3CCOCC3)ccc12 | 57.9% (active)
CCCCCC(=O)Nc1ccc(-c2cn3cccnc3n2)cc1 | 49.3% (active)
COc1cccc(OC)c1C(=O)N1CCNCC1 | -12.3% (inactive)
COc1cc2c(C#N)c(N3CCN(C)CC3)nc(N)c2c(N)n1 | 43.2% (active)
Cc1ccccc1N=Cc1cccc(O)c1O | -6.55% (inactive)
CC1CCCN(C2=C(NS(=O)(=O)c3ccc(Br)cc3)C(=O)c3ccccc3C2=O)C1 (configuration not stated) | -7.35% (inactive)
O=C(Nc1ccc(Cl)c(Cl)c1)Nn1cnnc1 | 41.3% (active)
O=C(Nc1ccccc1)c1ccc2nc(-c3ccco3)c(-c3ccco3)nc2c1 | 22.8% (inactive)
Cc1c(C(=O)O)c(C(=O)O)nc2ccc(N3CCOCC3)cc12 | 7.75% (inactive)
CC1=C(C#N)C(=O)NC(=O)/C1=C\c1ccc(-c2cc(C)c(C)cc2[N+](=O)[O-])o1 | 9.4% (inactive)
O=C(Nc1ccccc1O)c1cc(S(=O)(=O)N2CCOCC2)c(Cl)cc1Cl | 10.6% (inactive)
CN(C(=S)Nc1cccnc1)c1ccc(O)cc1 | 5.3% (inactive)
COc1ccccc1Oc1c(C)oc2c(CN3CCN(C)CC3)c(O)ccc2c1=O | 30.4% (active)

SMILES | inhibition
C/C(=N\NC(=O)c1cc(O)ccc1O)c1cccc(NC(=O)c2ccc(Cl)cc2)c1 | -7.9% (inactive)
COc1ccc(OC)c(/C=C2\S/C(=N/NC(=O)c3ccc4ccccc4c3)NC2=O)c1 | 8.75% (inactive)
Oc1ccc(N=Cc2c(O)ccc3ccccc23)cc1 | 10.2% (inactive)
COc1ccc2c(c1)CC/C(=C\Nc1ccc3c(c1)OCO3)C2=O | -3.55% (inactive)
Cc1cc(=O)n2[nH]c(N)c(N=Nc3ccccc3)c2n1 | -13.8% (inactive)
O=C(N/N=C/c1ccc(-c2cccc([N+](=O)[O-])c2)o1)c1ccccc1O | 2.3% (inactive)
CCOc1cc(NC(=S)NCc2ccco2)c(OCC)cc1NC(=O)CC | -7.1% (inactive)
COc1ccc(NCc2cc3ccccc3[nH]c2=O)cc1 | 11.8% (inactive)
CCCCCc1c2c(cc(O)c1C(=O)O)OC(=O)c1c(cc(OC)cc1C(=O)CCCC)O2 | 11.2% (inactive)
CCc1ccc2c(c1)C(NC(C)=O)C(=O)N2CCN1CCOCC1 (configuration not stated) | 30.8% (active)
CC1=NN(c2ccc(Br)cc2)C(=O)/C1=C/c1cccs1 | -19.8% (inactive)
O=C(CNc1cccc2ccccc12)N/N=C/c1ccc([N+](=O)[O-])cc1 | -4% (inactive)
CCOc1ccc(C=Nc2cccc3ncccc23)cc1 | -2.35% (inactive)
N#Cc1c(N)n(CCOC(=O)c2ccc(Cl)cc2)c2nc3ccccc3nc12 | 10.8% (inactive)
N#CC1=C(SCC(=O)NC23CC4CC(CC(C4)C2)C3)NC(=O)C(C#N)C12CCCCC2 (configuration not stated) | 4.6% (inactive)
COCCN=c1scc(-c2ccco2)n1/N=C/c1ccc(O)c(O)c1O | -18.7% (inactive)
CCOc1ccc2c(c1)C(NC(C)=O)C(=O)N2CCN1CCOCC1 (configuration not stated) | 37.8% (active)
CCCCn1c(=O)[nH]c2nc3cc(N)ccc3nc2c1=O | 43.9% (active)
COc1ccccc1C1Nc2cccc3cccc(c23)N1 | -18.4% (inactive)

SMILES | inhibition
Nc1ccc2nc(-c3ccccc3)sc2c1 | 66% (active)
CCCC(=O)Nc1ccc2oc(-c3cncc(Br)c3)nc2c1 | 19.6% (inactive)
NC(=O)C1CCN(C2=C(NS(=O)(=O)c3ccc(Cl)cc3)C(=O)c3ccccc3C2=O)CC1 | -20.8% (inactive)
CCN(Cc1cc(=O)n2ccsc2n1)c1cccc2ccccc12 | 1.45% (inactive)
O=C(Nc1nccs1)c1cc(-c2ccco2)nc2ccccc12 | 22.2% (inactive)
Cc1ccc2oc(-c3ccc(C)c(NC(=O)Cc4cccs4)c3)nc2c1 | 22.6% (inactive)
CCN(c1ccccc1)c1cc2ccccc2c(=O)[nH]1 | 37% (active)
CCOC(=O)c1c2ccc(OCC(=O)N/N=C/c3ccc(C)cc3)cc2n2ccccc12 | 19.8% (inactive)
CCOC(=O)C1CCN(C2=C(NS(=O)(=O)c3ccc(Br)cc3)C(=O)c3ccccc3C2=O)CC1 | -7.95% (inactive)
CC(C)(C)c1cc(=O)n(-c2ccccc2)[nH]1 | -0.65% (inactive)
Cc1c(C)c2cc(Cl)c(O)c(CN3CCN(C)CC3)c2oc1=O | 30.6% (active)
COc1ccc(S(=O)(=O)N(C)c2ccc(C(=O)NCc3ccccn3)cc2)cc1 | -4.1% (inactive)
Nc1cccc2cnccc12 | 3.2% (inactive)
O=C1CC(c2ccco2)CC(O)=C1C=Nc1cc(Cl)ccc1Cl (configuration not stated) | 1.35% (inactive)
O=C(O)CCCN1C(=O)/C(=C/c2cn(-c3ccccc3)nc2-c2cccs2)SC1=S | 4.55% (inactive)
O=S(=O)(c1ccc2nc(-c3ccco3)c(-c3ccco3)nc2c1)N1CCOCC1 | 30.4% (active)
COc1ccccc1CCn1c(N)c(C#N)c2nc3ccccc3nc21 | 17.6% (inactive)
CC(=O)Nc1ccc(NC2=C/C(=N/S(=O)(=O)c3cccs3)c3ccccc3C2=O)cc1 | -7.75% (inactive)
O=C(O)c1cccc(Cn2c(Cl)c(/C=N/NC(=O)c3cc4ccccc4cc3O)sc2=O)c1 | -2% (inactive)

From PubChem BioAssay AID2069 (Sanford-Burnham Center for Chemical Genomics, 2009)
